Experimental findings from PubChem BioAssay (NCI) are described below.

Several values for one entry are separate records, joined by “and”; a condition that tells them apart may be missing. Identical values can stand only once. This is part of a sample that, as a whole, favours compounds with a hit. Of some 83,000 tested, about 20% had one in any assay.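 Each cell line was grown in a 96-well plate and treated with one concentration of compound for 48 hours. Values below 10 were considered active.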 A number with no mark means an inactive call. Where a SMILES comes first, the peptide text is derived from it.

For this test, the system named is NCI-H322M lung. Nature of the test: NCI-60 one-dose screen, 48 h (100 = growth as untreated, 0 = no growth, -100 = all killed). To be noted: 10 µM unless noted. As for the experimental part: Growth inhibition of the NCI-H322M human Non-Small Cell Lung tumor cell line is measured as a screen for anti-cancer activity. Cells are grown in 96 well plates and exposed to the test compound for 48 hours. Compounds are tested at a single concentration, which is 10^-5 M for most compounds. The reported endpoint is percent growth (GI% or GIPRCNT), where numbers from 0 - 100% represent growth inhibition, and numbers from -100% - 0 represent cell death. For example, a value of 40 represents 60% growth inhibition. A value of 0 means no net growth occurred over the course of the experiment. A value of -40 indicates 40% of cells at the beginning of the experiment died by the end of the experiment. A value of -100 means all cells are dead at the end of the experiment.
NCI-60 Human Tumor Cell Lines Screen was performed using the standard one-dose NCI protocol, which is described in more detail at https://dtp.cancer.gov/discovery_development/nci-60/default.htm.
Compounds with GIPRCNT values below 10 were considered active. Activity score was based on GIPRCNT using the following formula: […]
Score is 0 for GIPRCNT values of 100 or above, 50 for GIPRCNT values of 0, and 100 for GIPRCNT values of -100.
`ClCCOCCOc1ccc(C2CCCCC2)cc1`: the growth is 121%. The value for `CC1(C)COC(=S)N1` was 101%. Regarding `NC(Cc1c[nH]c2ccccc12)C(=O)O` (stereo not given), the growth is 98.8% and 111%. Consider `Cc1ccc(=O)[nH]n1`, for which the growth is 104% and 103%. The value for `CCCCNc1ccc(Nc2ccccc2)cc1` was 98.3%.

Consider `CC(C)NC(=O)N/C=C(\C#N)C(N)=O`, for which the growth was 99.5%.

Consider `OCCN1CCCCCCC1`, for which the growth was 101%. For the molecule `CC1CCC2(C(=O)O)CCC3(C)C(=CCC4C5(C)CCC(O)C(C)(C)C5CCC43C)C2C1C` (stereo not given), the growth is 67.3% and 92.7%.

For `CCCCCCCCCCCCCCCc1ccc(N)c(OC2OC(CO)C(O)C(O)C2O)c1` (stereo not given), the growth was 77.1%. As for `COc1cc(C(O)C2C(=O)OCC2C2(c3ccc4c(c3)OCO4)SCCCS2)cc(OC)c1OC` (stereo not given), the growth is 104%. Regarding `Cc1ccc(S(=O)(=O)c2ccccc2)cc1`, the growth was 57.1%. As for `Fc1ccc([I+]c2ccc(F)cc2)cc1`, the growth was 76.1%.

Turning to `CCN(CCNS(C)(=O)=O)c1ccc(N)c(C)c1`, the growth was 95.1% and 120%. As to `NC1CCC(C(=O)O)CC1` (stereo not given), the growth is 117% and 105%. Take `CCCCOC(=O)/C=C\C(=O)NC(N)=O`: the growth was 96.4%. The value for `N#CC(C#N)N=Nc1ccc(Cl)cc1` was 93.2%. As for `O=C(CO)C(O)C(O)C(O)C(O)CO` (stereo not given), the growth was 107% and 105%. The value for `Cn1cnc([N+](=O)[O-])c1Sc1ncn[nH]1` was 101%.

Regarding `Nc1nc(N)c2[nH]cnc2n1`, the growth is 111%. The value for `COc1ccc(N/C=C/C2=[N+](C)c3ccccc3C2(C)C)c(OC)c1` was 102%.

With `CCOC(=O)c1c(C)cc(=O)oc1C`, the growth is 110%.

For `c1ccc2c(c1)OC1OC2Oc2ccccc21`, the growth was 104%. Regarding `NN1CCOC(c2ccccc2)C1` (stereo not given), the growth is 97.7%. Turning to `O=C1CSC2=NCCN12`, the growth is 102% and 94.5%. Regarding `O=C1C=C(Nc2ccccc2)c2ccccc2C1=O`, the growth was 88.3% and 98.1%. For `Brc1ccc(SSc2ccc(Br)cc2)cc1`, the growth was 91.8%. As to `COc1ccc(C(=O)CC(c2ccccc2)C(C#N)c2ccccc2)cc1` (stereo not given), the growth is 103%. The value for `CC(=O)Nc1ccc(S(N)(=O)=O)cc1` was 113% and 92.5%. As for `CN1CNC(=O)NC1`, the growth is 120% and 92.3%.

`NC(Cc1ccccc1)C(=O)NC(Cc1ccccc1)C(=O)O` (stereo not drawn) (H-Phe-Phe-OH; configuration not given here): the growth was 94.6% and 100%. The value for `C/C(=C\c1ccccc1)c1ccccn1` was 96.8%; that for `Nc1cc(N)c(N)cc1N` was 107%; that for `O=C(O)/C=C\C(=O)Nc1cccc2ccccc12` was 105% and 117%. The value for `C#CCOC(=O)Nc1ccccc1` was 106%; that for `CCCCCCCCCCCCCCCCC(C(=O)O)C(O)(CC(=O)O)C(=O)O` (stereo not given) was 120% and 20%; that for `NC(=O)NCCCC(N)C(=O)O` (stereo not given) was 88.6%. In the case of `CC1CCC2(OC1)OC1CC3C4CC=C5CC(O)CCC5(C)C4CCC3(C)C1C2C` (stereo not given), the growth is 113%.

On to `CC(=O)OC(C)C(=O)NCC(C)O` (stereo not given), for which the growth was 90.7%.

As for `CCCCCCCCCCNC(=O)CI`, the growth was 96.8%. As to `Cc1cc(-c2cc(C)c(O)c(C)c2)cc(C)c1O`, the growth is 93.7%.
